According to the supplement of paper PMC11732987, “Enantioselective OTUD7B fragment discovery through chemoproteomics screening and high-throughput optimisation” (Communications Chemistry, 2025):

Columns and labels:
Test in all cases: log2 ratio of Biotin-Ahx-Ub-VS probe labelling (fragment/DMSO); higher = less target engagement (more negative = stronger competition), active = hit call of the paper (q ≤ 0.05, log2 ratio ≤ -1)
Settings in all cases: compound concentration: 200 uM; treatment time: 3 h
[1] = target: USP34 (UniProt Q70CQ2)
Chain of USP34 (Q70CQ2 whole entry, the tested form may be a part): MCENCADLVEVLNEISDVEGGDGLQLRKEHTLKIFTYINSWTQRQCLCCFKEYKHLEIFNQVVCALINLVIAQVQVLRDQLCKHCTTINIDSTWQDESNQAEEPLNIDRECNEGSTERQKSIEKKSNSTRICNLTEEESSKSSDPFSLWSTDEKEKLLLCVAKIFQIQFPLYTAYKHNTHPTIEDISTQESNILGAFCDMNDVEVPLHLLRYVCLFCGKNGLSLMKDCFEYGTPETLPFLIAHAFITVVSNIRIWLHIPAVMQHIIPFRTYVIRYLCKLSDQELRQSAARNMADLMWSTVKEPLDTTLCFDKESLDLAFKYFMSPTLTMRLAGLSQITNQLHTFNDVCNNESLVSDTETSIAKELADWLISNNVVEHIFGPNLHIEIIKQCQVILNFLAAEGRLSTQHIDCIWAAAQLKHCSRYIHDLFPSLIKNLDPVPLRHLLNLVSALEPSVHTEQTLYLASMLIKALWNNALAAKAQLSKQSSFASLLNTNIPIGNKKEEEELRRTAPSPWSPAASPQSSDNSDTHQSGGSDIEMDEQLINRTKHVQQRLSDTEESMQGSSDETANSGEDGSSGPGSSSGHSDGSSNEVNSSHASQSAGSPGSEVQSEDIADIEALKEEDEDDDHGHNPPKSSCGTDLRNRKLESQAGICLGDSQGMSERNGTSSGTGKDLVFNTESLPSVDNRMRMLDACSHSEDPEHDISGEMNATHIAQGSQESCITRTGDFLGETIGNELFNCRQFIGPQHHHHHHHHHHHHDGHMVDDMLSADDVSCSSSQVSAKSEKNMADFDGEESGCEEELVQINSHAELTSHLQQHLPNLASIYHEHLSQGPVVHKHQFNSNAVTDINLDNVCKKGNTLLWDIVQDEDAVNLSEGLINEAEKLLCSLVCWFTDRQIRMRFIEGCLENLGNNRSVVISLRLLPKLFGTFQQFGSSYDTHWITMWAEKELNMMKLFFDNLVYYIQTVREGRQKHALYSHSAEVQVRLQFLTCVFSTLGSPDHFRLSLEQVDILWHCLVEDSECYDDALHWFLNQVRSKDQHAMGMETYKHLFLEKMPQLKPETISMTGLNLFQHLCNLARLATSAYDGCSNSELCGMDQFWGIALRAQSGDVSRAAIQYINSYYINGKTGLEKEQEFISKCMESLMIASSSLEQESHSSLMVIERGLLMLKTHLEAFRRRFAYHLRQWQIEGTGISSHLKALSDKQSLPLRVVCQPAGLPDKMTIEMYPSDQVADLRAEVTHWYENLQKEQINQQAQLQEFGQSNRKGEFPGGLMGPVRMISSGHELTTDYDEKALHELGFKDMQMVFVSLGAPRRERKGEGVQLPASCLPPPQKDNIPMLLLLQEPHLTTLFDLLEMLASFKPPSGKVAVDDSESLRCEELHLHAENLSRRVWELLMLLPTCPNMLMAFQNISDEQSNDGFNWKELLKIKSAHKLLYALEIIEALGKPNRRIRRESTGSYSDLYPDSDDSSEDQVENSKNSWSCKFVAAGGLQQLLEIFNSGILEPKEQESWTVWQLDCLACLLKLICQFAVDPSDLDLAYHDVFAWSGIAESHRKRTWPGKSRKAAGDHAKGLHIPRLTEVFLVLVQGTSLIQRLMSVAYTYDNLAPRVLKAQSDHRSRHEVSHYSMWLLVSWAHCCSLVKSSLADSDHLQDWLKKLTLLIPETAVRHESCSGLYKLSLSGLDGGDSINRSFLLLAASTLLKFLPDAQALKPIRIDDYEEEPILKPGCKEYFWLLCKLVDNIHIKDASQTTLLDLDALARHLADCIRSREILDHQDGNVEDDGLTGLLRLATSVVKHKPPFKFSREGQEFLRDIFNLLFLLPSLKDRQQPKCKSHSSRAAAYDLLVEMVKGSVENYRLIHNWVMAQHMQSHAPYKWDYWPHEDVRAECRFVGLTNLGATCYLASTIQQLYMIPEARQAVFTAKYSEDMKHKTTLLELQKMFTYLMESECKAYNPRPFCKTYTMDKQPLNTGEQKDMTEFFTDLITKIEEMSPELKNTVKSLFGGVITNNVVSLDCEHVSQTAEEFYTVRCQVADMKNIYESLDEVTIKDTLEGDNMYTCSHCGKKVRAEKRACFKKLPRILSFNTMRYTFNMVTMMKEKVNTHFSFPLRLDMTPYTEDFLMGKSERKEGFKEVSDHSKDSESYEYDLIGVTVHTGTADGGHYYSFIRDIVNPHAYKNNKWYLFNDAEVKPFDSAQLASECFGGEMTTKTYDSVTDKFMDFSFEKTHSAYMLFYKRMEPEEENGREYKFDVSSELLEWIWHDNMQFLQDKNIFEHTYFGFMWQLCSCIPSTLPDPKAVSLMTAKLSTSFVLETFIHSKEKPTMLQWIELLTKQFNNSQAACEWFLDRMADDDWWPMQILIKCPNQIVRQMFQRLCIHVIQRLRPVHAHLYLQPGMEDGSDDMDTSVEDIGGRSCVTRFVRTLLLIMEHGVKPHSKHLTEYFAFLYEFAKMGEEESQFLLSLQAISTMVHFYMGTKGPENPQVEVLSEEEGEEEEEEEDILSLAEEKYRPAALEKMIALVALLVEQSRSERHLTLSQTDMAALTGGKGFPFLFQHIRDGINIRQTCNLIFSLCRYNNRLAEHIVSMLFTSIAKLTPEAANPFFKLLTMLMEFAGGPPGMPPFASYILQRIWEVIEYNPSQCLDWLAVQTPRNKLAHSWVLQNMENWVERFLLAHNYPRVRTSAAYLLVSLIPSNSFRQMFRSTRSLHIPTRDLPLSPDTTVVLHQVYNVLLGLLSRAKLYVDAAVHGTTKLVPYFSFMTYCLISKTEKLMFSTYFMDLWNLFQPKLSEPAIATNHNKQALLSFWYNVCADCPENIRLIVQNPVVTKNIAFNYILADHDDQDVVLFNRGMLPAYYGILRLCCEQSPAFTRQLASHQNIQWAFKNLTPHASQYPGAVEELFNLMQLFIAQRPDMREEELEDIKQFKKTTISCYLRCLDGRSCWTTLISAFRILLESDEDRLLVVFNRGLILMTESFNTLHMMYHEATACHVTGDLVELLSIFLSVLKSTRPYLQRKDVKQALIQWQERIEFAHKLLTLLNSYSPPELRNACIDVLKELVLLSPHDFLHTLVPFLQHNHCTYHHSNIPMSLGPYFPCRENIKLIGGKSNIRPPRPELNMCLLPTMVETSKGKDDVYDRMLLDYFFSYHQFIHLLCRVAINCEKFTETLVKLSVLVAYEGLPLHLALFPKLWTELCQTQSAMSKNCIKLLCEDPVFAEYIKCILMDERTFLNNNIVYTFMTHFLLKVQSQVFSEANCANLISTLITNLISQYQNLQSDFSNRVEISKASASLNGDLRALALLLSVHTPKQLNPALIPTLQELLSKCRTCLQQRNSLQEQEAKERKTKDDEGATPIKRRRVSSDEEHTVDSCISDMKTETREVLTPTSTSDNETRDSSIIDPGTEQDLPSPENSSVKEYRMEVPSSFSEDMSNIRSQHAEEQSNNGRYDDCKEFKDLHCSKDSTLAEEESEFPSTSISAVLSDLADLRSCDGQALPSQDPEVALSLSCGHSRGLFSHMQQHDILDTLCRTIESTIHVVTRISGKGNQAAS
In short: (§1)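 Labelling with Biotin-Ahx-Ub-VS (0.5 µM final, 1 h) followed a 3 h triplicate treatment of HEK293T lysate (495 µg per sample, Tris/CHAPS/IGEPAL buffer with protease inhibitors) with fragment at 200 µM or vehicle. Labelled DUBs were NeutrAvidin-enriched, digested with LysC and trypsin, and run by diaPASEF LC-MS/MS. The values, average log2 fragment/vehicle ratios by unpaired t-test, come from global-median-normalised Spectronaut label-free quantities. Proteins with ≥2 unique peptides were used.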

[2] = target: T1, USP36 (UniProt Q9P275)
T1 sequence (whole entry): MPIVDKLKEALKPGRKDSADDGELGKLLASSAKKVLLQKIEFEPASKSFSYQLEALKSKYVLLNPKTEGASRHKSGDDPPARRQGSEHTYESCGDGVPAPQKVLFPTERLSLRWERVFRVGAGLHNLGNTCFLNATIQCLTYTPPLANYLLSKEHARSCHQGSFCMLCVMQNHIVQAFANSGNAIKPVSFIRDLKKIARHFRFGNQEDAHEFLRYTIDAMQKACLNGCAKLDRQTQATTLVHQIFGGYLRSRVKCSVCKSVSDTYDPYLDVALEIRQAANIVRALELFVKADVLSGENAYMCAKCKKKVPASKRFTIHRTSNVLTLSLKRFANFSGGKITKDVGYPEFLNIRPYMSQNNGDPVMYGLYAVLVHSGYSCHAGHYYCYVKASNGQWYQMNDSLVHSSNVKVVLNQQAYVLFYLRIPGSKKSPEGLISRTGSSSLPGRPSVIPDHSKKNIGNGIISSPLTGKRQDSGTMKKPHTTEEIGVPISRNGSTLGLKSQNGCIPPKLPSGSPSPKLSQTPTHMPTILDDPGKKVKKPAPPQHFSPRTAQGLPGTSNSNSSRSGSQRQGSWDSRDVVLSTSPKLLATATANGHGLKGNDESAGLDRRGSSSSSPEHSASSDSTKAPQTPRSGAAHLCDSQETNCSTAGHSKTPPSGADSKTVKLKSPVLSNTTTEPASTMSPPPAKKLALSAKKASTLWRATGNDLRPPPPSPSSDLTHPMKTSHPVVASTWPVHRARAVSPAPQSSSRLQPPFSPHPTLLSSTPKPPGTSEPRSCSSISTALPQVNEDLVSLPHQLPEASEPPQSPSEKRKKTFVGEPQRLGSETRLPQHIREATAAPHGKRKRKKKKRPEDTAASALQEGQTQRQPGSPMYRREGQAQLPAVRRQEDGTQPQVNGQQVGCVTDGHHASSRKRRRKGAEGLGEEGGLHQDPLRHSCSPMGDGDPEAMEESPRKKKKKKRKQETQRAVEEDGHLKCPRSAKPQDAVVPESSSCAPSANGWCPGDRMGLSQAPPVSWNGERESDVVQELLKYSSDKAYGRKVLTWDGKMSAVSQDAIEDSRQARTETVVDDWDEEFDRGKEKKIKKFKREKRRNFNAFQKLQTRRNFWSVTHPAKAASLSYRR
In short: as §1

[3] = target: T2, USP38 (UniProt Q8NB14)
T2 sequence (whole entry): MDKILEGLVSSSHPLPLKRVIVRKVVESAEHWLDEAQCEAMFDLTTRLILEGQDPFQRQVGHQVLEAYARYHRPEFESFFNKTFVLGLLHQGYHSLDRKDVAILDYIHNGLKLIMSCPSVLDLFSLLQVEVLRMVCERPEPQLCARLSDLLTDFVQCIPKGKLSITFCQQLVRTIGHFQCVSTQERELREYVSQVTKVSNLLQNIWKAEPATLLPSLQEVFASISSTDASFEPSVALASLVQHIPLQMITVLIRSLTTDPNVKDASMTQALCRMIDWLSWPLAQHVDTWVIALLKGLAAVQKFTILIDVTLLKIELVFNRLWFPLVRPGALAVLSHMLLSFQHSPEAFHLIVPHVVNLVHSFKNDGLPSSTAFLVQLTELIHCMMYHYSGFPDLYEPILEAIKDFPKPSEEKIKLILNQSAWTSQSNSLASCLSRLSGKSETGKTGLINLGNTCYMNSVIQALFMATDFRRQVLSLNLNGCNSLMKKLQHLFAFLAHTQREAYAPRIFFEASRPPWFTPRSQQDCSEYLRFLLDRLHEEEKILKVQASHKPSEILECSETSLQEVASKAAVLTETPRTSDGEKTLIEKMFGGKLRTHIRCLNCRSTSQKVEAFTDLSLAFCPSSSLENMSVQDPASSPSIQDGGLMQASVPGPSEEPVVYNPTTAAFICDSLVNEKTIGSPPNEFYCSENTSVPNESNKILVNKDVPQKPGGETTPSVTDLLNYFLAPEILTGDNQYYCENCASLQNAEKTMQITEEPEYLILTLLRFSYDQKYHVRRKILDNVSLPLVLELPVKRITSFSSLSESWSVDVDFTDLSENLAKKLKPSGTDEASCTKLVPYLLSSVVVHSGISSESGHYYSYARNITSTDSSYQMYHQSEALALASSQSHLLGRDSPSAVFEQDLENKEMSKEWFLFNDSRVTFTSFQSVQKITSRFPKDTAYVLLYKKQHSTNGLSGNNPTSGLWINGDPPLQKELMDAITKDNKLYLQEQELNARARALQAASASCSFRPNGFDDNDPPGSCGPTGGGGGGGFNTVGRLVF
In short: as §1

[4] = target: T3, USP39 (UniProt Q53GS9)
T3 sequence (whole entry): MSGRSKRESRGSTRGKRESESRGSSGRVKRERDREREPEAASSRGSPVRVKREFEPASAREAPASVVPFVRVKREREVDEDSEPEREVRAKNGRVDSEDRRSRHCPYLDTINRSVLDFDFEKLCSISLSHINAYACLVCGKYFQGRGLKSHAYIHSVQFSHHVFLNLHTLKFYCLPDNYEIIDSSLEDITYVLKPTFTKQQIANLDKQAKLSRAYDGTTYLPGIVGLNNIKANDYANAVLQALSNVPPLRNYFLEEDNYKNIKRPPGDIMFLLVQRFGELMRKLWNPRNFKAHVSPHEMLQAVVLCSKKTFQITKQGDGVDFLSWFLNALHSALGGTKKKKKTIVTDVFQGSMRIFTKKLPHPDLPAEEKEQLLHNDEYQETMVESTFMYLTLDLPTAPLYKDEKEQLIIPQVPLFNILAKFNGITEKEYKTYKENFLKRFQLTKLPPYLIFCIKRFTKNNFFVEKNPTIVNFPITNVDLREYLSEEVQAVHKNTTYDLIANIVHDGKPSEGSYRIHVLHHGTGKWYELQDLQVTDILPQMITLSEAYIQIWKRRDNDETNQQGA
In short: as §1

[5] = target: T4, USP4 (UniProt Q13107)
T4 sequence (whole entry): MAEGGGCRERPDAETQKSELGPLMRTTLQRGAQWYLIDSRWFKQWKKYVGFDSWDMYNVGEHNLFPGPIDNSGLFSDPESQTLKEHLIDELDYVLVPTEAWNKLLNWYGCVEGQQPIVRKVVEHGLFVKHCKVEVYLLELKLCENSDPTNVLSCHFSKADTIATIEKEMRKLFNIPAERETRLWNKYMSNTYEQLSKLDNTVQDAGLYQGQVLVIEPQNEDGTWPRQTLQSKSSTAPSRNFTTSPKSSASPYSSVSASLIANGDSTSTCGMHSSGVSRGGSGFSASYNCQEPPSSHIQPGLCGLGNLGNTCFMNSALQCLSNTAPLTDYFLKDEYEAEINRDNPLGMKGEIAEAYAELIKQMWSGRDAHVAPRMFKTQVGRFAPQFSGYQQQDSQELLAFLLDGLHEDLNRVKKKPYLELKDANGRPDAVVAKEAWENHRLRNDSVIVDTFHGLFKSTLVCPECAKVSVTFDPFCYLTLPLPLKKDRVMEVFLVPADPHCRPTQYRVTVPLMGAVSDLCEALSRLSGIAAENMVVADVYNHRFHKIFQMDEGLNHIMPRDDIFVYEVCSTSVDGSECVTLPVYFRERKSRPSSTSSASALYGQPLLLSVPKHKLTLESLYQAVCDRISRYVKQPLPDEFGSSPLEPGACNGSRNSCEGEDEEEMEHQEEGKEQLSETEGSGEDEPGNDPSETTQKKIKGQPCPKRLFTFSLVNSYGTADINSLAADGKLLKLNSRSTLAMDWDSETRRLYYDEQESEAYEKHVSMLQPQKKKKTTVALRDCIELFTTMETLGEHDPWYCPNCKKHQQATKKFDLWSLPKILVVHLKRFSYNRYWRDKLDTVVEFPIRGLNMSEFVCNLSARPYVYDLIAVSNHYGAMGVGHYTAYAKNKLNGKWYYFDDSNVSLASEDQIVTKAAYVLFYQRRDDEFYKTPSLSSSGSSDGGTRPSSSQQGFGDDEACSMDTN
In short: as §1

Measured: log2 ratio of Biotin-Ahx-Ub-VS probe labelling

O=C(CCl)N1CCc2sccc2C1
inactive: [1] -0.165 | [2] -0.212 | [3] -0.305 | [4] 0.0206 | [5] -0.861
